Measured values from ChEMBL document CHEMBL4513216, “Probing the Open Global Health Chemical Diversity Library for Multistage-Active Starting Points for Next-Generation Antimalarials” (ACS Infect Dis, 2020).
Out of some 68,000 compounds screened, about 2,700 (4%) showed an effect of 50% or more. For the sample, strong results were picked, then their nearest neighbours and some compounds at random.

tested on: Plasmodium berghei; test: Screen against P. berghei liver stage (PbLuc), transformed with Luciferase, at 2uM; format: functional, HepG2; conditions: tested at 2 uM

Row | Compound | INHIBITION
1 | Cc1cc(C[C@@H]2COC[C@@H]2NC(=O)CN2CCCC2)on1 | -56.02%
2 | O=C(c1cccc(OC2CCCC2)c1)N1CCCC(n2cncn2)C1 (stereo not drawn) | 27.55%
3 | CNC(=O)CNC1CC2(CCN(c3ncccn3)CC2)c2ccccc21 (stereo not drawn) | 70.75%
4 | NC1CCc2nc(-c3cccnc3)nc(Nc3ccc(F)cc3)c2C1 (stereo not drawn) | -13.75%
5 | CS(=O)(=O)NC1CCCN(Cc2ccc(OCc3ccccn3)cc2)C1 (stereo not drawn) | 10.63%
6 | Cc1nc(C2CCCN2CCCS(=O)(=O)N(C)C)no1 (stereo not drawn) | 9.36%
7 | NCC1(c2cccc(C(F)(F)F)c2)CCC1 | 39.97%
8 | O=C(c1ncccn1)N1CCC2(CC1)COC(COc1ccccn1)C2 (stereo not drawn) | 17.35%
9 | CCc1nc(CC(=O)NCC2(C(N)=O)CCOCC2)cs1 | 55.36%
10 | COC(=O)c1ccc(CNC(=O)Nc2ccc(=O)n(C)c2)cc1 | -18.09%
11 | CC1CCC(NS(=O)(=O)CC(=O)Nc2ccc(N3CCCC3)cn2)CC1 (stereo not drawn) | -3.25%
12 | COc1c(C)cnc(CNC(=O)CCOCc2ccccc2)c1C | 65.76%
13 | O=C(NCCCn1nc2ccccn2c1=O)NC(C1CC1)C1CC1 | -35.46%
14 | O=C(NCc1cncc2c1CCN(CC1CCOC1)C2)c1ccno1 (stereo not drawn) | 69.13%
15 | CS(=O)(=O)CCN(CC1CCCO1)C1CCCC1 (stereo not drawn) | 56.53%
16 | NC(=O)C1(CNCc2csc(-c3cccs3)n2)CCOCC1 | 36.28%
17 | COCC1(CNC(=O)[C@@]23CNC[C@@H]2CN(C2CCCC2)C3)CC1 | 83.98%
18 | CCCNc1cc(-c2c[nH]nc2C2CCN(C(=O)C3CCC3)C2)ccn1 (stereo not drawn) | 87.38%
19 | NC(=O)CN(CC(=O)NCCc1c(F)cccc1F)C1CCCC1 | 14.21%
20 | CCCc1nn(C2CCN(C3CC3)C2=O)c(=O)o1 (stereo not drawn) | -8.5%
21 | CCn1cc(CN2CCCN(C(=O)C3(C)CCOCC3)CC2)cn1 | -1.55%
22 | C[C@@H]1CN(S(=O)(=O)N2CCCCCC2)C[C@@]1(O)C1CCC1 | 6.68%
23 | Cc1cnccc1CN1Cc2ccccc2OC2(CCC(CO)CC2)C1 (stereo not drawn) | 19.76%
24 | CNc1nc(C(=O)N2CCN(c3cc(C)nc(C)c3)CC2)cs1 | 7.64%
25 | Cc1nc(O)c2nnn(C[C@H]3CCCN3C(=O)C3CCCC3)c2n1 | 50.32%
26 | Cc1ccc(CN[C@@H]2COC[C@H]2Cc2cc(C)no2)cc1 | 20.08%

Row | Compound | INHIBITION
27 | Cc1cc(C(F)(F)F)c2c(=O)n(Cc3cc(C)on3)n(C)c2n1 | 1.36%
28 | CC(=O)NCC1CCC2(CCN(c3ncc(C)cn3)CC2)O1 (stereo not drawn) | 58.03%
29 | CC(C)OCCN1CCN(C(=O)c2cccc(CC#N)c2)CC1 | 5.72%
30 | Cc1nc(CNCc2ccc(OC34CCCN(CC3)C4)cc2)n[nH]1 (stereo not drawn) | -2.62%
31 | O=C1CCC2(CCC(NCc3ccoc3)CC2)N1 (stereo not drawn) | -29.46%
32 | COC(=O)CC1CSCCN1C(=O)CCc1c(C)nn(C)c1C (stereo not drawn) | 26.7%
33 | CCS(=O)(=O)NCC(Cc1cccc(F)c1)N1CCNC1=O (stereo not drawn) | -35.92%
34 | CC(C)CNc1cc(-c2c[nH]nc2C2CCN(C(=O)C3CC3)C2)ccn1 (stereo not drawn) | 13.98%
35 | CCn1ccnc1CN1CCN(CCOc2ccc(C#N)cc2)CC1 | -12.75%
36 | CC(c1cccc(O)c1)N(C)S(=O)(=O)c1cccnc1 (stereo not drawn) | -18.09%
37 | Cn1ncc2c(N[C@@H]3C[C@H]4CC[C@@H]3C4)nc(-c3ccncc3)nc21 | 67.85%
38 | CCC(C)NC(=O)Nc1cccc(OCCCC#N)c1 (stereo not drawn) | 12.39%
39 | O=C(N1CCCCC1)N1CCN(c2ccc(Cl)nn2)C(=O)C1 | 34.52%
40 | O=c1cc(C2CCNCC2)nc(CCc2ccccn2)[nH]1 | 15.92%
41 | CCn1c(NCc2ccccn2)nc2c(C)nn(C)c2c1=O | 50.9%
42 | CCN(CC)Cc1cc(C(=O)N2CCC3(CC2)NCCNC3=O)c(C)o1 | 64.71%
43 | CC(C)c1cc(NC(=O)CN2CCCC2Cn2cncn2)on1 (stereo not drawn) | -98.79%
44 | CN(C)c1ccc(CCNC(=O)NCc2ccc(N(C)C)nc2)cc1 | -18.67%
45 | Cn1cc(CN2CCCC(CCc3ccc(F)cc3F)C2)cn1 (stereo not drawn) | 69.71%
46 | CNC(=O)C1(C)CN(c2nnc(C)c3ccccc23)CCO1 (stereo not drawn) | 31.39%
47 | O=C(C1CCOCC1)N1CCC2(CC1)CN(c1ccsc1)C(=O)CO2 | -17.15%
48 | NC(=O)CCNC(=O)C1(N2CCCCC2)Cc2ccccc2C1 | 14.19%
49 | CC(C)(C)n1cc(CNc2ccc(CNS(C)(=O)=O)cc2)cn1 | 38.49%
50 | COc1ccnc(CN2CCC=C(C(C)NC(C)=O)C2)c1OC (stereo not drawn) | 21.97%
51 | CC(C)CN1CCC2(CCN(Cc3ccoc3)CC2)C1=O | 44.43%
52 | CC(CC(=O)NS(=O)(=O)c1ccc2c(c1)OCCO2)c1ccc(F)cc1 (stereo not drawn) | 61.3%

Row | Compound | INHIBITION
53 | Cc1cnn(C2CN(CC(O)COc3ccc(C#N)cc3)C2)c1 (stereo not drawn) | -2.84%
54 | Fc1ccc(CN2CCC3(CCCN(c4nncs4)C3)C2)cc1 (stereo not drawn) | 3%
55 | CC(C)NC(=O)C1CN(C(=O)N(C)C)CC12CCOCC2 (stereo not drawn) | 58.87%
56 | CC(CN1CCCC1=O)NC(=O)c1ccc(C(F)(F)F)[nH]c1=O (stereo not drawn) | -85.12%
57 | CCN(C)c1ncc2c(c1C(=O)O)CCN(C1CCOC1)C2 (stereo not drawn) | 54.13%
58 | O=C(C1CCCN(C2CCOCC2)C1)N1CCc2ncccc2C1 (stereo not drawn) | 34.71%
59 | O=C(c1nc(COc2ccc3c(c2)OCO3)no1)N1CCCC1 | 2.41%
60 | CSc1nsc(NC(=O)c2cc(C3CC3)nn2C)n1 | -11.3%
61 | Cc1nc(CNC(=O)NC(C)c2ccc3c(c2)OCCCO3)cs1 (stereo not drawn) | -10.62%
62 | O=C(c1nc(Cc2c[nH]c3ccccc23)no1)N1CCOCC1 | -33.88%
63 | O=C(CN1CCNC1=O)NCc1ccc2sccc2c1 | -18.57%
64 | CC(C)CN1CCN(C(=O)Nc2cc(C(F)(F)F)c[nH]c2=O)CC1 | 54.85%
65 | CN1CCN(C2CCN(Cc3nc(-c4ccoc4)no3)CC2)C1=O | -17.31%
66 | CC(Sc1nnnn1C1CCOCC1)C(F)(F)F (stereo not drawn) | 5.55%
67 | CC(C)NC(=O)N1CC(=O)c2sc(Nc3ccc(C#N)cc3)nc2C1 | -42.69%
68 | CC(C)c1ncncc1C(=O)N1CCN(Cc2cscn2)CC1 | -43.47%
69 | O=C(NCc1cncc2c1CCN(C1CCOCC1)C2)c1ccno1 | 36.06%
70 | Cc1ccc(C(=O)N2CCC[C@@H]2Cn2nnc3c(O)nc(C)nc32)cc1 | -15.93%
71 | NC(=O)CC1CCN(C(=O)c2cnc(-c3ccccc3F)s2)CC1 | 20.76%
72 | O=C(c1ccsc1)N1C[C@H]2CN(Cc3cccnc3)C(=O)[C@H]2C1 | 18.91%
73 | CCc1n[nH]c(C2CN(CCCS(C)(=O)=O)CCO2)n1 (stereo not drawn) | 24.65%
74 | CN(C)c1cc(CNC(=O)c2ccccc2S(C)(=O)=O)ccn1 | -33.95%
75 | COCC(=O)N1CCc2cccc(S(=O)(=O)N3CCOCC3)c2C1 | 13.24%
76 | Cn1ncc2c(NC3CCC3)nc(-c3ccncc3)nc21 | -24.62%
77 | COCC1CN(Cc2cccnc2)Cc2nnn(CC3CC3)c21 (stereo not drawn) | -94.44%
78 | O=C1NCCCCC1NCc1csc(-c2ccc(F)cc2)n1 (stereo not drawn) | 13.91%

Row | Compound | INHIBITION
79 | Cc1cc(C[C@@H]2COC[C@@H]2NC(=O)CCN2Cc3ccccc3C2)on1 | 14.1%
80 | COC(=O)c1ccc(Cl)c(NS(=O)(=O)c2cn(C)cn2)c1 | -9.88%
81 | Fc1ccc(CN2CCc3ncnc(C4CC4)c3CC2)cc1 | -12.06%
82 | CCCC(C)Sc1nnnn1C1CCOCC1 (stereo not drawn) | 61.27%
83 | CCOc1cc(CNC(=O)CNC(=O)CC2CCCCC2)ccn1 | 9.29%
84 | COc1ccc(C)cc1CN1CCn2cccc2C1C (stereo not drawn) | 23.27%
85 | O=C(c1cnccn1)N1CCCC(Cc2cncc3ccccc23)C1 (stereo not drawn) | 99.92%
86 | O=C(C1CC1)N1CCC2(CCN2Cc2ccc(F)cc2)C1 (stereo not drawn) | 31.52%
87 | CC1CCN(C(=O)CN2CCC(c3n[nH]c(C4CC4)n3)CC2)CC1 | -35.26%
88 | CNC(=O)N1C[C@@H]2C[C@H](C(=O)Nc3ccccc3)[C@H](C1)O2 | 6.57%
89 | Cc1cc(C(=O)N2CCCC(c3noc(C)n3)C2)[nH]n1 (stereo not drawn) | 45.75%
90 | O=C(NCCOCCO)[C@@]12CNC[C@@H]1CN(C1CCCC1)C2 | 45.82%
91 | CC(C)c1ncncc1C(=O)N1CCN(Cc2cccnc2)CC1 | 33.61%
92 | CNS(=O)(=O)c1ccc(CNC(=O)N(C)C(C)COC)cc1 (stereo not drawn) | -30.49%
93 | Cc1cc(CNC2(CO)CCOCC2)ccc1Br | 51.08%
94 | c1cncc(-c2ccnn2CN2CCOCC2)c1 | -31.15%
95 | COCc1cnc2n1CCN(C1CCCC1)C2C (stereo not drawn) | 0.42%
96 | CN(Cc1cccnc1)CC1CN(C(=O)C2CC2)Cc2nccn2C1 (stereo not drawn) | 6.8%
97 | CN(C)c1nccc(C2CN(c3cnccn3)CCO2)n1 (stereo not drawn) | 57.47%
98 | CC(C)c1n[nH]c(C2CN(C(=O)CCc3cscn3)CCO2)n1 (stereo not drawn) | 53.33%
99 | CCN(CC)S(=O)(=O)N1C[C@H]2CC[C@@H](C1)N(Cc1cscn1)C2=O | 31.51%
100 | CCc1nc(-c2ccc(NC(=O)N3CCOCC3)cc2)no1 | -52.23%
101 | CCc1nc(C2CCCN2C(=O)CCCn2cncn2)no1 (stereo not drawn) | 37.31%
102 | CCc1nnc2n1CCN(CC(=O)Nc1cc(C)nn1C)C2 | 12.81%
103 | Cc1ccc(CCNC(=O)Nc2cc(C(F)(F)F)c[nH]c2=O)o1 | -0.12%
